Inconclusive results are not listed. Active and inactive are the calls of the source. Unless noted, calls come from the whole dose curve; as a rule, active = well fitted curve in the direction sought with a large enough effect in the repeat runs; inconclusive = weak or mixed curves; inactive = no such curve, though single readings can be large; an effect the other way counts as inactive or inconclusive.
Tests used:
[1] = qHTS assay to identify small molecule antagonists of the estrogen related receptor (ERR) signaling pathway from Tox21 library - cell viability counter screen (AID 1224834); note: nearly all actives have a fitted effect of over 30% in size
Summary of the method: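 Compounds in DMSO were pinned onto ERR cells that had been incubated for 6 h, and the plates were held at 37 C for 17.5 h. CellTiter-Fluor reagent was then added and fluorescence was measured after 30 min.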

[2] = qHTS assay to identify small molecule agonists of the constitutive androstane receptor (CAR) signaling pathway - cell viability counter screen (AID 1224836); note: nearly all actives have a fitted effect of over 45% in size
Summary of the method: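 HepG2 cells stably carrying hCAR and a CYP2B6-2.2kb reporter were plated 4 h, then given compounds at 15 concentrations plus PK11195 (final 0.75 uM). After 23 h at 37 C, viability was read by CellTiter-Fluor fluorescence.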

[3] = qHTS assay to identify small molecule antagonists of the constitutive androstane receptor (CAR) signaling pathway - cell viability counter screen (AID 1224837); note: nearly all actives have a fitted effect of over 45% in size
Summary of the method: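 Cells are seeded, rested 4 hr at 37 C/5% CO2, dosed with compound (15-point series) and 50 nM CITCO, incubated a further 23 hr, and then CellTiter-Fluor reagent is added before fluorescence is read. The line is HepG2 with stable hCAR and CYP2B6-2.2kb.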

[4] = biological target: Nuclear receptor subfamily 1 group I member 3 (Homo sapiens) (UniProt Q14994); test: qHTS assay to identify small molecule antagonists of the constitutive androstane receptor (CAR) signaling pathway (AID 1224838); note: nearly all actives have a fitted effect of over 40% in size
Summary of the method: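 Luminescence from a CYP2B6-2.2kb promoter reporter in hCAR-expressing HepG2 cells reflects CAR signaling. Cells received compounds at 15 concentrations and 50 nM CITCO (final), then incubated 24 h at 37 C/5% CO2.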

[5] = biological target: Nuclear receptor subfamily 1 group I member 3 (Homo sapiens) (UniProt Q14994); test: qHTS assay to identify small molecule agonists of the constitutive androstane receptor (CAR) signaling pathway (AID 1224839);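 note: HepG2 cells stably carrying human CAR and a CYP2B6 luciferase reporter; nearly all actives have a fitted effect of over 15% in size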
Summary of the method: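 HepG2 cells stably expressing hCAR and a CYP2B6-2.2kb luciferase reporter were treated with compounds at 15 concentrations plus 0.75 uM PK11195 (final) for 24 h at 37 C; luminescence was read after ONE-Glo addition.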

[6] = qHTS assay to identify small molecule antagonists of the estrogen related receptor signaling pathway with the pleiotropic PPARgamma coactivator (PGC) from Tox21 10K library - cell viability counter screen (AID 1224840; active = well fitted cell-killing curve with a large enough effect in the repeat runs, not every such curve was filed as active; note: nearly all actives have a fitted effect of over 40% in size)
Summary of the method: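 Cell viability is measured by CellTiter-Fluor fluorescence in PGC/ERR cells that receive compounds after a 6-hour attachment period and are then incubated 17.5 hours at 37 C.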

[7] = qHTS assay to identify small molecule antagonists of the estrogen related receptor signaling pathway with the pleiotropic PPARgamma coactivator (PGC) from Tox21 10K library (AID 1224841; call rule not given here; note: actives are mostly falling curves and most rising ones were filed inactive; nearly all actives have a fitted effect of over 50% in size)
Summary of the method: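 Cells stably carrying the PGC/ERR reporter, seeded at 2,000 per well, received pin-transferred compounds 6 h post-plating. Exposure lasted 18 h at 37 C. Signal: One-Glo luminescence.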

[8] = biological target: Thyrotropin receptor (Homo sapiens) (UniProt P16473); test: qHTS assay to identify small molecule agonists of the thyroid stimulating hormone receptor (TSHR) signaling pathway (AID 1224843; calls by dose curve; note: nearly all actives have a fitted effect of over 45% in size)
Summary of the method: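 HEK293/TSHR, 800 cells/well; cpd 30 min RT; add cAMP-d2 + anti-cAMP-cryptate, 1 h RT; fluorescence read on plate reader. 15-pt titration, n=3.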

[9] = qHTS assay to identify small molecule agonists of the hypoxia (HIF-1) signaling pathway - cell viability counter screen (AID 1224844; calls by dose curve; note: nearly all actives have a fitted effect of over 50% in size)
Summary of the method: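 Viability counter screen: HRE-bla ME-180 cells plated 5 hrs before compound addition, treated 17 hrs at 37C and 5% CO2, then CellTiter-Glo added after the FRET reporter read; luminescence after 30 min.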

[10] = qHTS assay to identify small molecule agonists of H2AX (AID 1224845; active = well fitted activation curve with a large enough effect in the signal ratio in the repeat runs, not every such curve was filed as active; the % refers to the signal ratio)
Summary of the method: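 Wild-type CHO-K1 cells, plated overnight, exposed 3hr at 37C to 15 concentrations (0.76% DMSO final). Lysed, then HTRF anti-pH2AX (S139) cryptate and anti-H2AX-d2 antibodies, 24 hr room temperature; 665/620 nm emission read.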

[11] = qHTS assay to identify small molecule agonists of the hypoxia (HIF-1) signaling pathway (AID 1224846; active = well fitted activation curve with a large enough effect in the signal ratio in the repeat runs, not every such curve was filed as active; the % refers to the signal ratio)
Summary of the method: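 Agonist mode reporter screen. ME-180 cells stably expressing bla under HRE control received test compounds in DMSO for 17 hrs (37C, 5% CO2), and beta-lactamase activity was then detected with the CCF4-AM FRET substrate.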

[12] = qHTS assay to identify small molecule agonists of H2AX - cell viability counter screen (AID 1224847; calls by dose curve; note: top concentration of the series differs between compounds; nearly all actives have a fitted effect of over 30% in size)
Summary of the method: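 Wild-type CHO-K1 cells (10% FBS medium) were plated overnight at 37C, exposed to compounds at 15 concentrations for 3 hr at 37C (0.76% DMSO final), and viability was read as CellTiter-Glo luminescence after 30 min at room temperature.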

[13] = qHTS assay to identify small molecule antagonists of the estrogen related receptor (ERR) signaling pathway from Tox21 library (AID 1224848); note: nearly all actives have a fitted effect of over 50% in size
Summary of the method: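 Compounds dissolved in DMSO are pin-transferred onto ERR reporter cells (2,000 per well) that have settled for 6 h at 37 C. Plates then incubate 18 h at 37 C before ONE-Glo luciferase reagent and a luminescence read 30 min later.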

[14] = qHTS assay to identify small molecule agonists of the estrogen related receptor (ERR) signaling pathway from Tox21 library (AID 1224849; calls by dose curve; note: nearly all actives have a fitted effect of over 15% in size); conditions: ERR reporter cell line, ONE-Glo luciferase, 18 h; at 92.4 µM (top of the series) unless noted
Summary of the method: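 Quantitative HTS in agonist format: NTP ERR cell line, compounds transferred in DMSO after 6 h plating, 18 h incubation at 37 C, ONE-Glo luminescence endpoint.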

[15] = qHTS RealTime-Glo MT Cell Viability Assay in HepG2 cells - 24 hour (AID 1224867); note: nearly all actives have a fitted effect of over 50% in size
Summary of the method: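 HepG2 cells were seeded at 600 cells/well together with NanoLuc luciferase and a cell-permeant prosubstrate, preincubated 5 h at 37 C/5% CO2, then pin-dosed with compounds in DMSO. Nonlytic luminescence from viable cells was read at each time point.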

[16] = qHTS RealTime-Glo MT Cell Viability Assay in HEK293 cells - 32 hour (AID 1224868)
Summary of the method: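 HEK293 cells were seeded at 600 cells/well together with NanoLuc luciferase and cell-permeant prosubstrate, preincubated 5 h at 37 C/5% CO2, then given compound in DMSO by pintool. Luminescence from viable-cell prosubstrate reduction was read repeatedly over 40 h.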

[17] = A CellTox Green Cytotoxicity Assay to monitor cytotoxicity in HEK293 cells - 0 hour (AID 1224869); note: nearly all actives have a fitted effect of over 50% in size
Summary of the method: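 Dead-cell fluorescence measured kinetically: asymmetric cyanine dye, HEK293, 600 cells/well, 5 h settle, 23 nL cpd/DMSO, 37 C, reads 0–40 h every 8 h.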

[18] = qHTS assay to identify small molecule agonists of the estrogen related receptor signaling pathway with the pleiotropic PPARgamma coactivator (PGC) from Tox21 10K library (AID 1224842); note: nearly all actives have a fitted effect of over 15% in size
Summary of the method: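 PGC/ERR reporter cell line, 2,000 cells per well, incubated 6 h at 37 C before 23 nL compound in DMSO was added. After 18 h at 37 C, One-Glo luminescence read following 30 min at room temperature.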
% is set by controls: 0 for no effect and ±100 for the full control effect.

Thyrotropin receptor (Homo sapiens), sequence (P16473 whole entry, looked up): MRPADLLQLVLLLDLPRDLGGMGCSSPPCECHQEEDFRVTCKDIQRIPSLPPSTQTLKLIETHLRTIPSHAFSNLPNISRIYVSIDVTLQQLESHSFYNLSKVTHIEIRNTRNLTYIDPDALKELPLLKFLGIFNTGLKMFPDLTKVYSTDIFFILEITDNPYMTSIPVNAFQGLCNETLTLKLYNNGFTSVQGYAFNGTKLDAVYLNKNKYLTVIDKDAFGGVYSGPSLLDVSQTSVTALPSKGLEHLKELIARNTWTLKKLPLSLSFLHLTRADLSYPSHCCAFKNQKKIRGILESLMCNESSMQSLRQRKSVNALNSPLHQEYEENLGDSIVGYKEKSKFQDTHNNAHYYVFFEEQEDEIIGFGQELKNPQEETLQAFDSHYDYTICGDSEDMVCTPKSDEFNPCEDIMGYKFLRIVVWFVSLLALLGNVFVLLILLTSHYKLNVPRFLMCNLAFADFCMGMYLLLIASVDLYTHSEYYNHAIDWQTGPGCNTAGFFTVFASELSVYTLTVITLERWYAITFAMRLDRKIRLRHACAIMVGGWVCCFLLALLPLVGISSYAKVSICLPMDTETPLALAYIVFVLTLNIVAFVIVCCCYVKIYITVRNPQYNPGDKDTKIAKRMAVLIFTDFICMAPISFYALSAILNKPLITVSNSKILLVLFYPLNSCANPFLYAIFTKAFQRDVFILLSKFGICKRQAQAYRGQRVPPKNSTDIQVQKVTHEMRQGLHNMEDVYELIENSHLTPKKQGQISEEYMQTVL
Nuclear receptor subfamily 1 group I member 3 (Homo sapiens), sequence (Q14994 whole entry, looked up): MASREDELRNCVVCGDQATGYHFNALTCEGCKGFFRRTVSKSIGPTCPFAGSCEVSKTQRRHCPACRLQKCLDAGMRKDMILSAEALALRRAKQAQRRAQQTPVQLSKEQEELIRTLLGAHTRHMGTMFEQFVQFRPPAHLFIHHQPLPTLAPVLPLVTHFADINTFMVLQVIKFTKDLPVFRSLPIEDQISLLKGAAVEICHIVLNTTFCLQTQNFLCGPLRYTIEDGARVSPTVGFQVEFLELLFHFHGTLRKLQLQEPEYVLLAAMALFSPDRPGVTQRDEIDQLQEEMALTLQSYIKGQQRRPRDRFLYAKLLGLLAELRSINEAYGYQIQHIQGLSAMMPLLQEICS

CCC(C)C1CCCCC1=O (stereo not given)
inactive: Potency [1] | Potency [2] | Potency [3] | Potency [4] | Potency [5] | Potency [6] | Potency [7] | Potency [8] | Potency [9] | outcome [10] | outcome [11] | Potency [12] | Potency [13] | activity change, positive = activation [14] 3.66% | Potency [15] | Potency [16] | Potency [17]

CCOC(=O)CCC(C)=O
inactive: Potency [1] | Potency [2] | Potency [3] | Potency [4] | Potency [5] | Potency [6] | Potency [7] | Potency [9] | outcome [10] | outcome [11] | Potency [12] | Potency [13] | activity change, positive = activation [14] 4.77% | Potency [15] | Potency [16] | Potency [17]

CC(C)(C)NCCNC(C)(C)C
inactive: Potency [1] | Potency [2] | Potency [4] | Potency [5] | Potency [6] | Potency [7] | outcome [18] | Potency [8] | Potency [9] | outcome [10] | outcome [11] | Potency [12] | Potency [13] | activity change, positive = activation [14] 3.81% | Potency [15] | Potency [16] | Potency [17]

Nc1c[n+](N2CCOCC2)no1
inactive: Potency [1] | Potency [2] | Potency [4] | Potency [5] | Potency [6] | Potency [7] | Potency [8] | Potency [9] | outcome [10] | outcome [11] | Potency [12] | Potency [13] | activity change, positive = activation [14] 0.251% [at 42.5 µM] | Potency [15] | Potency [16] | Potency [17]

CCCCCCCCCCCCCCCCC
inactive: Potency [1] | Potency [2] | Potency [3] | Potency [4] | Potency [5] | Potency [6] | Potency [7] | outcome [18] | Potency [8] | Potency [9] | outcome [10] | outcome [11] | Potency [12] | activity change, positive = activation [14] -0.135% | Potency [15] | Potency [17]

CCSC(=O)N(CC(C)C)CC(C)C
inactive: Potency [1] | Potency [2] | Potency [3] | Potency [4] | Potency [5] | Potency [6] | Potency [7] | outcome [18] | Potency [9] | outcome [10] | outcome [11] | Potency [12] | Potency [13] | activity change, positive = activation [14] 3.6% | Potency [15] | Potency [17]

CCOC(=O)CC(C)=O
inactive: Potency [1] | Potency [2] | Potency [3] | Potency [6] | Potency [8] | Potency [9] | outcome [10] | outcome [11] | Potency [12] | Potency [15] | Potency [16] | Potency [17]

Source: PubChem BioAssay (Tox21)
